In PubChem BioAssay AID1259415 (National Center for Advancing Translational Sciences (NCATS), 2018):
Out of some 410,000 compounds screened, about 18,000 (4.4%) were called active. Roughly 7% stayed inconclusive and do not appear here. The entries come from a sample that favours actives as a whole. Values without a mark were called inactive. No stated cut-off is given here; in the data, active means activity change below about -60%; inconclusive means no clear call, values can overlap the other calls; inactive means above about -39%.

assay: qHTS Assay for inhibitors of the human cytomegalovirus (HCMV); conditions: HFF cells, HCMV-luciferase reporter, 72 h; at 57.5 µM; hits give low values
Method in brief: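 Inhibition of viral replication was scored as loss of reporter luminescence in HFFs infected with HCMV-luciferase (MOI 1 PFU/cell) for 72 h; compounds tested at 2 doses, normalized to buffer and Salinomycin controls.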
On the % scale 0 is the no-effect control and ±100 the full control effect.

Row | Structure (SMILES) | activity change, negative = inhibition
1 | COc1ccc2c(c1)CC[C@@H]1[C@@H]2CC[C@]2(C)C(=O)CC[C@@H]12 | -18.8%
2 | Cn1c(=O)c2[nH]c(NCC3CCCO3)nc2n(-c2ccccc2)c1=O (stereo unspecified) | -3.27%
3 | CCOc1ccc(CNC(=O)c2cc(=O)[nH]c3ccc(S(=O)(=O)N4CCCCC4)cc23)cc1 | 66.7%
4 | O=C(CSc1cccc[n+]1[O-])NCCCc1ccccc1 | -39.5%
5 | COC(=O)c1c(NC(=O)CN2CCN(S(=O)(=O)c3ccccc3[N+](=O)[O-])CC2)sc2c1CCC(C)C2 (stereo unspecified) | -60.3% (active)
6 | COc1ccc(OC)c(C2C3=C(N=c4s/c(=C\c5cccc(O)c5)c(=O)n42)c2ccccc2CC3)c1 (stereo unspecified) | -92.5% (active)
7 | COc1ccc(/C(N)=N/OC(=O)Oc2ccccc2)cc1 | 9.17%
8 | O=c1cc2nc(-c3ccccc3)nc(SCCOc3ccc(Cl)cc3)n2[nH]1 | 5.21%
9 | Cc1nc2c(-c3ccc(F)cc3)c(C)nn2c(C)c1CCC(=O)N1CCN(c2ccccn2)CC1 | -68.5% (active)
10 | COc1cc(C(=O)N(Cc2ccc(C(C)C)cc2)C2CCS(=O)(=O)C2)cc(OC)c1OC (stereo unspecified) | 11.7%
11 | CCNS(=O)(=O)c1ccc(NC(=O)CSc2nc(-c3ccco3)cc(C(F)(F)F)n2)cc1 | 19.7%
12 | Cc1ccccc1CNC(=O)Cn1c(C)c2cnn(-c3ccccc3)c(=O)c2c1C | -13%
13 | Cc1ccccc1NC(=O)COC(=O)c1cc(C)n(C2CC2)c1C | -2.16%
14 | O=C(CCS(=O)(=O)c1ccc2c(c1)NC(=O)CO2)Nc1cccc(C(F)(F)F)c1 | -106% (active)
15 | COc1ccc(C(=O)N2CCN(c3ncccn3)CC2)cc1S(=O)(=O)N1CCOCC1 | 63%
16 | O=C(Nc1ccc(Cl)cc1C(=O)c1ccccc1)c1cc(Cl)cc(Cl)c1 | 5.04%
17 | O=C(CNS(=O)(=O)c1ccc2ccccc2c1)Nc1ccc(F)c(F)c1F | 0%
18 | CCC(C)Nc1oc(-c2ccc(COc3ccc(Cl)cc3)o2)nc1C#N (stereo unspecified) | -28.6%
19 | C=Cc1ccc(C(=O)N2CCCC(CCC(=O)N3CCN(c4ccccn4)CC3)C2)cc1 (stereo unspecified) | -64.7% (active)
20 | CCOC(=O)/C(=C\c1ccc([N+](=O)[O-])cc1)C(=O)c1cc(C(C)=O)c(Nc2ccccc2)s1 | -106% (active)
21 | Cc1ccc(C)c(OCc2cc(C(=O)N3CCN(c4cnccn4)CC3)no2)c1 | -30.5%
22 | CCN(Cc1nc2ccccc2c(=O)[nH]1)Cc1cc(=O)oc2cc(C)c(C)cc12 | 17.8%

Row | Structure (SMILES) | activity change, negative = inhibition
23 | Cc1ccc(Cn2c(CCCNC(=O)C3CCCCC3)nc3ccccc32)cc1 | -11.7%
24 | Cc1ccccc1NC(=O)Cn1c(=O)n(CCc2ccccc2)c(=O)c2ccccc21 | 24.5%
25 | CCOC(=O)C1CCCN(C(=O)Cn2ncc3c(C)n(Cc4ccc(F)cc4)c(C)c3c2=O)C1 (stereo unspecified) | -24.7%
26 | CCc1ccc2ncc3c(-c4ccc(C)cc4)nn(CC(=O)NCc4ccccc4)c3c2c1 | -6.71%
27 | CCOC(=O)c1ccc(NC(=O)C2CC(=O)NC(=Nc3ccc(C)c(C)c3)S2)cc1 (stereo unspecified) | -14.2%
28 | O=C(Nc1cccc(Cl)c1)c1csnn1 | -2.8%
29 | CCOc1ccc(CNC(=O)c2ccc(CS(=O)c3ccccc3)o2)cc1 (stereo unspecified) | -3.55%
30 | Cc1ccc2oc3c(c(=O)c2c1)C(c1ccc(O)cc1)N(Cc1ccc2c(c1)OCO2)C3=O (stereo unspecified) | -1.21%
31 | Cc1ccoc1C(=O)Nc1cccc(Oc2ccccc2)c1 | 16.8%
32 | Cc1cccc(OCCSc2nc3ccc(NC(=O)COc4ccccc4C)cc3s2)c1 | -12.2%
33 | COc1ccc2c(c1)C(NS(=O)(=O)OCC(Cl)(Cl)Cl)CCC2 (stereo unspecified) | -21%
34 | COc1cccc(CNC(=O)Cn2ncn3c(cc4ccccc43)c2=O)c1 | 44.2%
35 | O=C1CC(c2nnc(Cc3ccc(Cl)cc3)o2)CN1c1ccccc1 (stereo unspecified) | -4.62%
36 | COc1ccc(N2CCN(Cc3nc4c(c(=O)[nH]c(=O)n4C)n3Cc3ccc(Cl)cc3)CC2)cc1 | -12.8%
37 | CCc1ccc(-n2nnc(-c3nc(-c4ccccc4)no3)c2C)cc1 | 168%
38 | CC1(C)C(C=C(Cl)Cl)C1C(=O)NC(O)C(=O)c1ccccc1 (stereo unspecified) | -33.9%
39 | O=C(Nc1ccc2ccccc2c1)/C(=C/c1cccc(Br)c1)NC(=O)c1ccco1 | -64.4% (active)
40 | COc1ccc(-c2nc(CN3CCC(C(=O)NCc4ccccc4)CC3)c(C)o2)cc1OC | 1.58%
41 | COc1ccc(C(=O)COC(=O)CCCC(=O)Nc2cc(C(F)(F)F)ccc2Cl)cc1 | -1.47%
42 | O=C(Nc1ccc(-c2csc(Nc3cccc(C(F)(F)F)c3)n2)cc1)c1cccc(C(F)(F)F)c1 | -66.8% (active)
43 | O=C(c1[nH]ncc1-c1ccc(Cl)cc1)C1CO1 (stereo unspecified) | -78.7% (active)
44 | Cn1cnc2c1c(=O)n(Cc1c(Cl)cccc1Cl)c(=O)n2C | -6.74%

Row | Structure (SMILES) | activity change, negative = inhibition
45 | Cc1ccc2nc(-c3ccc(O)cc3)c(Nc3ccc4c(c3)OCO4)n2c1 | 27.1%
46 | COc1ccc2c(c1)[C@]13CCCCC1C(C2)N(C)CC3 (stereo partly specified) | -2.65%
47 | COc1ccc(NC(=O)C(c2ccccc2)N2Cc3ccccc3C2=O)cc1 (stereo unspecified) | -2.09%
48 | CC(C)(C)c1nnc2sc(SCC(O)=C(C#N)c3nc4ccccc4[nH]3)nn2c1=O | -4.66%
49 | N#CCc1ccc(NC(=O)c2ccccc2C(=O)Nc2ccc(CC#N)cc2)cc1 | -72.2% (active)
50 | CCOC(=O)c1c(C)[nH]c(C)c1S(=O)(=O)N1CCCC(C(=O)NCc2ccccc2Cl)C1 (stereo unspecified) | -15.8%
51 | CN1c2ccccc2[C@@]2(CCN=C2N2CCOC2=O)[C@H]1c1cn(C)c2ccccc12 | 7.43%
52 | C=CCOc1c(CNn2cn[nH]c2=S)cccc1OC | -4.48%
53 | CCn1cc(C(=O)N2CCN(c3cc(Cl)ccc3C)CC2)c(=O)c2cc(S(=O)(=O)N3CCCC3)ccc21 | -11.4%
54 | COc1cccc(NC(=O)Nc2ccc3c(c2)N(C)C(=O)c2ccccc2S3)c1 | -33.9%
55 | CC=C(C)C(=O)OC1CCN2CC=C(COC(=O)C(O)(C(C)OC)C(C)(C)O)C12 (stereo unspecified) | -28.3%
56 | CCOc1ccc(/C=C(\C#N)c2nc3ccccc3c(=O)[nH]2)cc1OC | 18%
57 | CN(Cc1cccc2ncccc12)C(=O)CC1C(=O)NCCN1Cc1ccc(F)cc1 (stereo unspecified) | -30.9%
58 | CCn1c(NC(=O)c2ccccc2)c(-c2cccs2)c(=O)c2ccccc21 | 25.8%
59 | COC(=O)CN1C(=O)CSc2ccc(S(=O)(=O)Nc3cc(C)ccc3C)cc21 | -71.2% (active)
60 | CCOc1cccc(NC(=O)CSc2ncc(-c3ccc(Cl)cc3)[nH]2)c1 | -2.16%
61 | CC(=O)c1ccc(N2CCN(C3C(=O)c4ccccc4N3C(C)=O)CC2)cc1 (stereo unspecified) | 0%
62 | COc1cc(NC(=O)c2cc(C3CC3)nc3c2c(C)nn3-c2ccccc2)cc(OC)c1 | -30%
63 | CCc1cccc(NC(=O)CSc2nccn2C)c1 | 73.7%
64 | CCOC(=O)c1ccc(N2C(=O)c3[nH]nc(-c4ccccc4)c3C2c2ccc(C(C)C)cc2)cc1 (stereo unspecified) | -27.7%
65 | Cc1ccc(C)c(Nc2nnc(-c3ccc(C)c(S(=O)(=O)N4CCCCC4)c3)c3ccccc23)c1 | -66.1% (active)
66 | Cc1c(Br)c([N+](=O)[O-])nn1CC(=O)Nc1sc2c(c1C(=O)OC(C)C)CCC(C)C2 (stereo unspecified) | 9.26%

Row | Structure (SMILES) | activity change, negative = inhibition
67 | Cc1ccccc1NC(=O)Cn1cc(C(=O)c2cccs2)c2ccccc21 | -22.9%
68 | CCOC(=O)c1ccn(S(=O)(=O)c2ccc(C)cc2)c1-c1ccccc1 | -18.7%
69 | Cc1ccc2cccc(NC(=O)c3cccc4ccccc34)c2n1 | -10.4%
70 | Cc1nnc2n1N=C(c1ccc3c(c1)NC(=O)CO3)CS2 | 58.6%
71 | CCOC(=O)C1CCCN(C(=O)c2ccc(-n3ccc4ccccc43)s2)C1 (stereo unspecified) | 7.94%
72 | CCOc1ccccc1C(=O)NCC(c1ccc(N(C)C)cc1)N1CCCC1 (stereo unspecified) | -6.83%
73 | COc1ccc(S(=O)(=O)NNC(=O)Nc2ccc(C)cc2)c(OC)c1 | -7.23%
74 | Cc1nn(-c2ccccc2)c(C)c1NC(=O)COC(=O)Cc1ccccc1 | -13%
75 | CC1CCc2sc(C(=O)NCC(c3ccco3)N3CCCCC3)cc2C1 (stereo unspecified) | -61.7% (active)
76 | COc1ccccc1CNS(=O)(=O)c1ccc(C)cc1 | -4.42%
77 | O=C(NCCC1CCCCN1S(=O)(=O)c1ccc(F)cc1)C(=O)NC1CC1 (stereo unspecified) | -34%
78 | CCOC(=O)C1=C(C)NC(C)=C(C(=O)OCC)C1C1=COCCO1 | 42.6%
79 | CCN1CCN(CCCNC(=O)c2cnn(-c3ccc(C)cc3C)c2C2CCN(C(=O)OC(C)(C)C)CC2)CC1 | -13.5%
80 | CCCCS(=O)(=O)c1oc(-c2cccs2)nc1S(=O)(=O)c1ccccc1 | -108% (active)
81 | COC(=O)c1ccc(NC(=O)CCc2c(C)nc3c(c(C)nn3-c3ccc(C)cc3)c2C)cc1 | -19.7%
82 | N#CC(C#N)=CN=c1ccn(Cc2ccc(Cl)cc2Cl)cc1 | -94.3% (active)
83 | CCOC(=O)N1CCN(C(=O)CSc2nc(C)nc3c2c(=O)n(C)c(=O)n3C)CC1 | -22.5%
84 | Cc1ccc(CCNC(=O)Cn2c(-c3cccs3)cc3cc(F)ccc32)cc1 | -16.7%
85 | O=C(NCC(c1ccc2c(c1)OCO2)N1CCN(c2ccccc2)CC1)C(=O)Nc1ccccc1F (stereo unspecified) | 9.73%
86 | COc1cc(C(=O)Nn2c(CC(C)C)nc3ccccc3c2=O)cc(OC)c1OC | 36.7%
